Common to all, as to details: mRNA level, 48 h; actives raise or lower the signal
Read-out in assay [1]: Tumor necrosis factor receptor superfamily member 6 (Homo sapiens) (UniProt P25445)
Kind of assay: LTEA_HepaRG_FAS: Life Technologies and Expression Analysis (LTEA) Assay for Fas cell surface death receptor (FAS) using HepaRG (AID 2283447). A digest of the protocol:
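FAS transcript level was measured by TaqMan qRT-PCR against three housekeeping genes after 48 h chemical exposure. Cells were HepaRG, 0.5% DMSO vehicle, with a top concentration of 100 uM and half-log dilutions over eight points, in duplicate.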

Read-out in assay [2]: Fatty acid synthase (Homo sapiens) (UniProt P49327)
Nature of the assay: LTEA_HepaRG_FASN: Life Technologies and Expression Analysis (LTEA) Assay for Fatty Acid Synthase (FASN) using HepaRG (AID 2283448).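 As to AC50: differentiated human HepaRG liver cells in serum-free induction medium.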 Put shortly: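 Transcript-level assay: HepaRG liver cells are treated for 48 h across an eight-point range topping at 100 uM, and FASN mRNA, normalized to three housekeeping genes, is compared with DMSO controls in both directions.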

Read-out in assay [3]: Cyclin D2 (CCND2), CCND2 (gene 894)
Nature of the assay: LTEA_HepaRG_CCND2: Life Technologies and Expression Analysis (LTEA) Assay for Cyclin D2 (CCND2) using HepaRG (AID 2283449). A digest of the protocol: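 Read-out is CCND2 mRNA level measured by qRT-PCR in human HepaRG liver cells and normalised to three housekeeping genes. Chemicals were applied for 48 h at up to 100 uM, with gain or loss fitted relative to 0.5% DMSO.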

Read-out in assay [4]: Cyclin Dependent Kinase Inhibitor 1A (CDKN1A), CDKN1A (gene 1026)
Nature of the assay: LTEA_HepaRG_CDKN1A: Life Technologies and Expression Analysis (LTEA) Assay for Cyclin Dependent Kinase Inhibitor 1A (CDKN1A) using HepaRG (AID 2283450). Put shortly:
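Cryopreserved HepaRG cells were plated and cultured 48 h, then switched to serum-free induction medium. Chemicals (eight half-log concentrations, top 100 uM, 0.5% DMSO) were applied for 48 h. Lysates underwent qRT-PCR for CDKN1A with housekeeping normalization.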

Read-out in assay [5]: Cyclin D1 (CCND1), CCND1 (gene 595)
Nature of the assay: LTEA_HepaRG_CCND1: Life Technologies and Expression Analysis (LTEA) Assay for Cyclin D1 (CCND1) using HepaRG (AID 2283451).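 As to AC50: differentiated human HepaRG liver cells in serum-free induction medium; TaqMan qRT-PCR transcript level normalised to ACTB GAPDH and POLR2A housekeeping genes.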 A digest of the protocol:
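Human liver HepaRG line; 48 h dosing, 8 conc. ≤100 uM, 0.5% DMSO; TaqMan qRT-PCR mRNA, 3 housekeeping genes; bidirectional curve fit vs DMSO.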

Read-out in assay [6]: catalase (CAT), CAT (gene 847)
Kind of assay: LTEA_HepaRG_CAT: Life Technologies and Expression Analysis (LTEA) Assay for catalase (CAT) using HepaRG (AID 2283452).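 As to AC50: TaqMan qRT-PCR signal normalized to ACTB GAPDH and POLR2A housekeeping genes.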 A digest of the protocol: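 Expression of CAT was quantified by TaqMan qRT-PCR with ACTB/GAPDH/POLR2A normalization after 48 h chemical exposure of HepaRG. Eight-point half-log series, top 100 uM, in 0.5% DMSO; gain or loss fitted against vehicle.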

Read-out in assay [7]: flavin-containing dimethylaniline monooxygenases 3 (FMO3), FMO3 (gene 2328)
Kind of assay: LTEA_HepaRG_FMO3: Life Technologies and Expression Analysis (LTEA) Assay for flavin-containing dimethylaniline monooxygenases 3 (FMO3) using HepaRG (AID 2283453).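 As to AC50: differentiated human HepaRG liver cells in serum-free induction medium; FMO3 transcript by TaqMan qRT-PCR normalized to ACTB GAPDH and POLR2A.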 A digest of the protocol: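 HepaRG, 48 h exposure, 8-pt half-log series from 100 uM, 0.5% DMSO vehicle, duplicates; FMO3 transcript by Fluidigm TaqMan qRT-PCR, housekeeping-normalized; gain/loss fit vs DMSO.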

Read-out in assay [8]: Cytochrome P450 (CYP1A1), CYP1A1 (gene 1543)
Nature of the assay: LTEA_HepaRG_CYP1A1: Life Technologies and Expression Analysis (LTEA) Assay for Cytochrome P450 (CYP1A1) using HepaRG (AID 2283454). A digest of the protocol: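 Induction of CYP1A1 mRNA in a human hepatic cell line was measured 48 h after dosing, with 1 mM phenobarbital as induction positive control and 0.5% DMSO vehicle as baseline for bidirectional curve fitting.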

Read-out in assay [9]: CFLAR gene, CFLAR (gene 8837)
Kind of assay: LTEA_HepaRG_CFLAR: Life Technologies and Expression Analysis (LTEA) Assay for CFLAR gene using HepaRG (AID 2283455). A digest of the protocol:
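HepaRG, 48 h exposure, 8-pt conc-response (100 uM top, half-log), 0.5% DMSO vehicle, duplicates. CFLAR expression by qRT-PCR; ACTB/GAPDH/POLR2A normalization; gain or loss fit vs DMSO baseline.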

Read-out in assay [10]: Forkhead box O1 (FOXO1), FOXO1 (gene 2308)
Nature of the assay: LTEA_HepaRG_FOXO1: Life Technologies and Expression Analysis (LTEA) Assay for Forkhead box O1 (FOXO1) using HepaRG (AID 2283456). Put shortly:
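Readout is FOXO1 transcript level by multiplexed qRT-PCR against three housekeeping genes, curve-fitted in both directions relative to 0.5% DMSO vehicle. Human HepaRG cultures received chemicals for 48 h, up to 100 uM in half-log steps.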

Here are results for 22 molecules from PubChem BioAssay (EPA / NIEHS).

Activity calls are given as the source filed them. The calls were made as follows: active = hit-call score of the fitted dose curve at least 0.9, where 1 is the maximum; inactive = score below 0.9.

Fatty acid synthase (Homo sapiens), sequence (P49327 whole entry, looked up): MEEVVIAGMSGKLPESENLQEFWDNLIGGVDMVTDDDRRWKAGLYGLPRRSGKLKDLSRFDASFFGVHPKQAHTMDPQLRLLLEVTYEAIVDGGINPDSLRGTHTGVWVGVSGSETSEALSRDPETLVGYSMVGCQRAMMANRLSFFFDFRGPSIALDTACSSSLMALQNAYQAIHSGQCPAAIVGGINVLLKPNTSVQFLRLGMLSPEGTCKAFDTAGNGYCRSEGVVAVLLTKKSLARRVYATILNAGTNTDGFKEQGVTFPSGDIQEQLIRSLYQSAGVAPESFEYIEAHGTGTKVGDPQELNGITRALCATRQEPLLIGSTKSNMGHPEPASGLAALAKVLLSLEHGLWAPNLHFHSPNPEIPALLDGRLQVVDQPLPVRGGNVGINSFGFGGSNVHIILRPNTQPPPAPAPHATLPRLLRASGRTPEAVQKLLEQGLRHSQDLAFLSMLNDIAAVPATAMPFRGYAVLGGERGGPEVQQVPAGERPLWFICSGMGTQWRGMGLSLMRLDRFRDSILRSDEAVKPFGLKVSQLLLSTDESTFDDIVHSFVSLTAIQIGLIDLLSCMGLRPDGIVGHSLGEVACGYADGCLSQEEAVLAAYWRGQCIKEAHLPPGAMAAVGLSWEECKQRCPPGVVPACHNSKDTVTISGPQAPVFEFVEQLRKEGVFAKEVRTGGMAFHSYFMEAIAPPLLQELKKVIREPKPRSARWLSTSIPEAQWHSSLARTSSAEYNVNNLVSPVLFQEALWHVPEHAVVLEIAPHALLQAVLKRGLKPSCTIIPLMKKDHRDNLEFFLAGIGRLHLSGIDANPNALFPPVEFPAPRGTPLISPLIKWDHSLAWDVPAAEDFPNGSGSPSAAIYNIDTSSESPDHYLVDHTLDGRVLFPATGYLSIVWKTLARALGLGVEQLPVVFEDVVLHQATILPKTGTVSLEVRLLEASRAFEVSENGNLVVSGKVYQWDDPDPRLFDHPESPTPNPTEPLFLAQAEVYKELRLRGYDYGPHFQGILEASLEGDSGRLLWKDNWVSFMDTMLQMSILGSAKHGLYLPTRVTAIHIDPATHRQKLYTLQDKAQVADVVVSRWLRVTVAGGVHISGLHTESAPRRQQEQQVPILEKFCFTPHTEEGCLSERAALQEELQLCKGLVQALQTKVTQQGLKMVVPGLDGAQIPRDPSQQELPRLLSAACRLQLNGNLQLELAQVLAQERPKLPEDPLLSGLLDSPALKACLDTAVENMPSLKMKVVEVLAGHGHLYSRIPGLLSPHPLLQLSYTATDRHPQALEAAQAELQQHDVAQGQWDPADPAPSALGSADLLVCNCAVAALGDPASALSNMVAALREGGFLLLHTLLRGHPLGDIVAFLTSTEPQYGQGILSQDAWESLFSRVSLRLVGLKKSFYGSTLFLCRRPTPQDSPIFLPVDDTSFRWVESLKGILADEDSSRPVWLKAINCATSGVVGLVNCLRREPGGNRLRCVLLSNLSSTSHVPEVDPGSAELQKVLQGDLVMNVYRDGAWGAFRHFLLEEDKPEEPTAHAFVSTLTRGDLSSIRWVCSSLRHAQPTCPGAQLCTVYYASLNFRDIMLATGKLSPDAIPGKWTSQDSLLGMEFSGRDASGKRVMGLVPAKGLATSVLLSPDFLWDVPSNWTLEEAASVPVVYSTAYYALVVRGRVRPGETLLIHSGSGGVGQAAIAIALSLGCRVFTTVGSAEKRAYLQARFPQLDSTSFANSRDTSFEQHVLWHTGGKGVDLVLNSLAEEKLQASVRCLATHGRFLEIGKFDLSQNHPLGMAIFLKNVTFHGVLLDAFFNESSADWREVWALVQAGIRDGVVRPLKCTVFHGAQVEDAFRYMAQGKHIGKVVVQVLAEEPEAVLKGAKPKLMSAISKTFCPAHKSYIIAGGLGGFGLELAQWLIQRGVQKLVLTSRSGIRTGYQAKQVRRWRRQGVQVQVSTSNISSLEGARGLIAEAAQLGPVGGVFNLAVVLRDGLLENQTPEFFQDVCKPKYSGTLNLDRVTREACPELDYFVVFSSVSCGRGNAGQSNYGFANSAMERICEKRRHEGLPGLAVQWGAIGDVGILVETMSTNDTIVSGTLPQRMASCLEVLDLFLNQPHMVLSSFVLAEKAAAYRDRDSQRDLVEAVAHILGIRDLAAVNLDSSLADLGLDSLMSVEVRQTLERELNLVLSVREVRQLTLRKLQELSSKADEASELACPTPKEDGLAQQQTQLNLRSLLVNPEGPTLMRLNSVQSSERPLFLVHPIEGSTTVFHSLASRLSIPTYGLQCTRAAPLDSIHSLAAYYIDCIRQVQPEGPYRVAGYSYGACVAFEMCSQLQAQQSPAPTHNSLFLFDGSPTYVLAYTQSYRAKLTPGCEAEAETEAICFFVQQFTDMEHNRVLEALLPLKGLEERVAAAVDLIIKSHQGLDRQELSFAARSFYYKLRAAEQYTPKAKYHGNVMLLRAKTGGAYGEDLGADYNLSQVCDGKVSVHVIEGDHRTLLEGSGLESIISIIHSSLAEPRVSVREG

Consider `Cc1ccc(-c2cc(C(F)(F)F)nn2-c2ccc(S(N)(=O)=O)cc2)cc1`, for which the AC50 is 84.5 µM (active) in assay [1]; 76.7 µM (active) in [2]; 83.6 µM (active) in assay [6]; 76.8 µM (active) in [7]; 12.5 µM (active) in assay [8]; 78.3 µM (active) in assay [9]. In addition, the AC50 in [10] was 77.2 µM (active). For the same molecule, the molecule was called inactive in [3], in assay [4] and in [5].

Regarding `CCC(C)N(C)C(=O)c1cc2ccccc2c(-c2ccccc2Cl)n1` (configuration not stated), the molecule was classed as inactive in assay [1], in [2], in [3], in [4], in assay [5] and in [6]. The outcome in [7], in assay [9] and in assay [10] was inactive. Also, in [8], the AC50 was 37.7 µM (active).

As to `CC(=O)O[C@]1(C(C)=O)CC[C@H]2[C@@H]3C=C(Cl)C4=CC(=O)[C@@H]5C[C@@H]5[C@]4(C)[C@H]3CC[C@@]21C`, the molecule was classed as inactive in assay [1], in [4], in assay [5] and in assay [8]. In addition, the half-maximal activity concentration (AC50) was 50 µM (active) in assay [2]; 0.0078 µM (active) in assay [3]; 50 µM (active) in [6]; 36.1 µM (active) in [7]; 50 µM (active) in [9]; 50 µM (active) in [10].

In the case of `CN(C)C(=O)NC1(c2ccccc2)CCN(CC[C@@]2(c3ccc(F)c(F)c3)CN(C(=O)c3ccccc3)CCO2)CC1`, the call in assay [1], in assay [3], in [4], in assay [5], in assay [6] and in [10] was inactive. Moreover, the AC50 was 29.5 µM (active) in assay [2], 57 µM (active) in assay [7] and 47 µM (active) in [8].

Regarding `CC(C)(O)c1ccc(CNC(=O)c2cccnc2Oc2ccc(F)cc2)cc1`, the result in assay [1], in assay [2], in assay [3], in [4], in [5] and in assay [6] was inactive. The molecule was classed as inactive in assay [7], in assay [9] and in [10]. Moreover, the AC50 in assay [8] is 67.4 µM (active).

Take `O=C(O)CN(CC(=O)O)CC(=O)O`: the molecule was called inactive in assay [1], in assay [2], in [3], in assay [4], in [5] and in assay [6]. Besides, the molecule was called inactive in [7], in [9] and in assay [10]. The AC50 in [8] is 79.4 µM (active).

Turning to `CC(=O)O`, the result in [1], in assay [2], in [3], in assay [4], in assay [5] and in assay [6] was inactive. Moreover, the call in assay [7], in [9] and in assay [10] was inactive. Further, the AC50 in assay [8] is 72.2 µM (active).

On to `NCCOCCOCCN`, for which the molecule was classed as inactive in assay [1], in [2], in assay [3], in assay [4], in [5] and in assay [6]. Further, the result in assay [7] and in assay [10] was inactive. Also, in assay [8], the AC50 was 50 µM (active).

Turning to `O=C(N[C@@H](c1ccccc1)[C@@H]1CCCCN1)c1cccc(C(F)(F)F)c1Cl`, the molecule was classed as inactive in [1], in assay [3], in assay [4] and in assay [8]. The AC50 in assay [2] is 85 µM (active); in [5], 16.6 µM (active); in assay [6] it was 56.7 µM (active); in assay [7], 53.7 µM (active); in assay [10], 75.9 µM (active).

`Cc1ccc(C(C)(C)C)c(O)c1`: the molecule was classed as inactive in assay [1], in [2], in [4], in [5], in [6] and in assay [7]. In addition, the molecule was called inactive in [9] and in assay [10]. In assay [8], the AC50 is 41.7 µM (active).

Take `CSc1ccc(Oc2ccc(S(N)(=O)=O)cc2CN(C)C)cc1C`: the outcome in assay [1], in assay [3], in assay [4], in assay [5] and in assay [10] was inactive. Moreover, the half-maximal activity concentration (AC50) in assay [2] is 83.1 µM (active); in assay [7] it was 77.7 µM (active); in assay [8], 69.8 µM (active).

For the molecule `CC(C)OC(=O)C(C)(C)Oc1ccc(C(=O)c2ccc(Cl)cc2)cc1`, the molecule was classed as inactive in assay [1], in assay [3], in [4], in assay [5], in [6] and in [7]. Moreover, the molecule was called inactive in assay [9] and in assay [10]. Further, the concentration at half-maximal activity (AC50) in [8] was 50 µM (active).

With `CC(=O)OCC(COC(C)=O)OC(C)=O`, the molecule was classed as inactive in assay [1], in assay [2], in [3], in [4], in assay [5] and in assay [7]. Besides, the molecule was called inactive in assay [9] and in [10]. The AC50 in assay [8] is 12 µM (active).

Turning to `OCC(O)CO`, the call in assay [1], in assay [2], in [3], in assay [4], in assay [5] and in [7] was inactive. The outcome in assay [8] and in assay [10] was inactive.

As for `CCCCCCC(C=O)=Cc1ccccc1`, the outcome in assay [1], in assay [2], in assay [4], in assay [5], in assay [7] and in assay [8] was inactive. For the same molecule, the molecule was called inactive in [9] and in [10].

Consider `CN(C)CCCN(C)CCCN(C)C`, for which the result in assay [1], in [2], in [4], in assay [5], in assay [7] and in assay [8] was inactive. The call in [9] and in assay [10] was inactive.

For `Cc1cn([C@H]2C=C[C@@H](CO)O2)c(=O)[nH]c1=O`, the outcome in [1], in [3], in assay [4], in assay [5], in assay [7] and in assay [9] was inactive. The molecule was called inactive in [10]. The AC50 in assay [8] was 69.4 µM (active).

As for `Cc1occc(=O)c1O`, the outcome in [1], in [2], in assay [3], in [4], in assay [5] and in assay [7] was inactive. Further, the call in [9] and in [10] was inactive.

Take `C/C=C/c1ccc(OC)cc1`: the call in assay [1], in [2], in assay [4], in [5], in [6] and in [7] was inactive. The call in assay [10] was inactive. Also, the AC50 in assay [8] is 50 µM (active).

`CC(=O)[C@@]1(O)CC[C@H]2[C@@H]3CCC4=CC(=O)CC[C@]4(C)[C@H]3CC[C@@]21C`: the molecule was classed as inactive in [1], in assay [3], in [4], in [5], in assay [7] and in assay [10]. Moreover, the AC50 in [2] was 50 µM (active).

Turning to `O=C(NS(=O)(=O)/C=C/c1cccs1)c1ccc(F)cc1Br`, the molecule was called inactive in assay [1], in assay [2], in [4], in [5], in [7] and in assay [10]. For the same molecule, the AC50 in assay [8] was 50 µM (active).

Regarding `Oc1ccccc1O`, the molecule was classed as inactive in [1], in assay [2], in [3], in assay [4], in [5] and in [7]. For the same molecule, the molecule was classed as inactive in assay [8] and in assay [10].

As usually defined, the AC50 is the concentration giving half of the maximal activity seen.
